Bioassay records: PubChem, National Center for Advancing Translational Sciences (NCATS)
ALDH1A1 inh – ALDH1A1 (human) enzyme inhibition | Purified ALDH1A1, NADH fluorescence, propionaldehyde substrate | Potency, µM (doses to about 75.3 µM), for inactives: at the highest dose activity, negative = inhibition, hits mostly inhibitors | 220,000 tested, 7.3% active;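 further: potency means the concentration at half of the fitted maximal effect; plate controls were no enzyme wells and a reference inhibitor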
Lamin A splicing – changes lamin A minigene splicing in HeLa cells. AID 1487. Potency, µM (highest dose often 46.1 µM), for the others: at the highest dose ratio change, negative = inhibition, hits mostly inhibitors. HeLa LMNA splicing GFP/RFP minigene ratio, 48 h. 200,000 tested, 0.01% active; active means well fitted inhibition curve with a large enough effect in the signal ratio, with a control signal flat, not every such curve was filed as active; inconclusive means small, poorly fitted or top-dose-only effect, or effect the other way, or a change in a side signal; the % refers to the signal ratio; further: potency means the concentration at half of the fitted maximal effect
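S3 HeLa stable clones carrying a lamin A-EGFP splicing minigene plus DsRed2 were seeded at 600 cells/well in Opti-MEM with 2% FBS, pin-dosed and incubated 48 h at 37°C. Acumen cytometry (488 nm) gave the GFP/RFP total-intensity ratio.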
12-hLO inh – inhibitors of human 12-lipoxygenase (ALOX12) | P18054 | purified 12-hLO, xylenol orange hydroperoxide absorbance | Potency, µM (series often up to 57.1 µM), for the others: at the top dose activity change, negative = inhibition, usual class: inhibitors | 150,000 tested, 0.12% active | AID 1452; active means well fitted inhibition curve with a large enough effect; inconclusive means small, poorly fitted or top-dose-only effect; further: potency means the concentration at half of the fitted maximal effect; nearly all actives have a fitted effect of over 55% in size
Target sequence (P18054 whole entry, looked up): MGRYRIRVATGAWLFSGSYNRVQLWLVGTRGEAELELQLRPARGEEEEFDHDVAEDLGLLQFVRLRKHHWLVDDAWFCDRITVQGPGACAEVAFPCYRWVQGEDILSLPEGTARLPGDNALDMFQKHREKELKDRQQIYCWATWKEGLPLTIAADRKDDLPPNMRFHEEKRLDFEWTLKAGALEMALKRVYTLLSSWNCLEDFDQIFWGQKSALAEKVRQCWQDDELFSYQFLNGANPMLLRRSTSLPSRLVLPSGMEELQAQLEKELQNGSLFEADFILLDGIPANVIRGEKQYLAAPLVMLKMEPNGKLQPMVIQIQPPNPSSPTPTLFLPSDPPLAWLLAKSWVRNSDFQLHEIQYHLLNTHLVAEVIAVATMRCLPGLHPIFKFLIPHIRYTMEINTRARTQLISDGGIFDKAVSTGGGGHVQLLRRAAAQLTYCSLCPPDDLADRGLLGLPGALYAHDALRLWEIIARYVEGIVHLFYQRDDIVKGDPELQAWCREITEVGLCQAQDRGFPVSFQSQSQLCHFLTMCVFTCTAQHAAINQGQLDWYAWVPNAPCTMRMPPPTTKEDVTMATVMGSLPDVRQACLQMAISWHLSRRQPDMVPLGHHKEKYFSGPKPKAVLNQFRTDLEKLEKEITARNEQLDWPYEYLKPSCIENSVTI
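Hydroperoxide output read as Fe(III)-xylenol orange absorbance, 573-to-405 nm ratio, after 30 min reaction with 40 uM arachidonic acid. Enzyme: 150 nM purified human 12hLO, 15 min compound preincubation; 25 mM Hepes pH 7.0, room temperature.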
PNC inhibitor – inhibitors of perinucleolar compartment assembly. PC3M PTB-GFP, PNC prevalence imaging, 16 h; active compounds read low. activity change (PNC), negative = inhibition, % at 10 µM. 140,000 tested, 3.1% active;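 active means readout at or below -70, meaning at least 70% loss of cells showing the perinucleolar compartment, a nuclear body marking cancer cells; inconclusive means readout between -30 and a set limit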;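 further: plate controls were DMSO wells for no effect and camptothecin positive control wells for full effect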
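Compounds are pinned in duplicate onto adhered PC3M cells stably expressing GFP-tagged PTB and incubated 16 h at 37 C. Cells are then fixed, nuclei stained with Hoechst, and PNC-positive cells counted.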
HPGD block – inhibitors of human 15-hydroxyprostaglandin dehydrogenase (HPGD). P15428. purified HPGD, NADH fluorescence kinetic, PGE2 substrate. Potency, µM, without a hit: top-dose activity change, negative = inhibition, most hits filed as inhibitors. 150,000 tested, 4.3% active. AID 894; further: potency means the concentration at half of the fitted maximal effect
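NADH formation kinetics: reaction with 30 uM PGE2 and 1 mM NAD+ (final), 20 nM enzyme, Tris-HCl pH 8 with Tween 20, after 15 min compound preincubation at room temperature. Fluorescence change, last versus first of five reads.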
Starred values were filed as active, the others as inactive; ? = inconclusive; . = no result shown; [ ] = remark or other dose. Hits are enriched below; roughly 10% of the tested compounds scored in any of these assays. Unless noted, the call rests on the fitted dose curve; in most records, active means well fitted inhibition curve with a large enough effect (not every such curve was filed as active); inconclusive means small, poorly fitted or top-dose-only effect, or another doubt; inactive means no such curve, though single readings can be large or run the other way. Unless noted, on the % scale 0 is the no-effect control and ±100 the full control effect.

SMILES | ALDH1A1 inh | Lamin A splicing | 12-hLO inh | PNC inhibitor | HPGD block
Cc1[nH]nc(SCC(=O)N2CCCC2)c1[N+](=O)[O-] | -14% | 23%[46 µM] | . | . | .
CC1(C)CC(=O)C2=C(C1)OC(N)=C(C#N)C21C(=O)N2CCCc3cccc1c32 (centres undefined) | 7.1µM* | 16% | 3% | -13 | -9%
CC(C(=O)NCC1CCCCC1)N1CCN(S(=O)(=O)c2ccccc2F)CC1 (centres undefined) | 16µM* | -10%[46 µM] | . | . | .
COc1ccccc1-n1cccc1C=O | 0% | -5%[46 µM] | . | . | .
CC(C)(C)OC(=O)N1CCC(c2c(C(=O)NC3CCCCC3)cnn2-c2ccc(F)cc2F)CC1 | . | -5%[46 µM] | . | . | .
O=c1oc(-c2ccc(F)cc2)nc2ccsc12 | 0% | -1% | -3% | -111* | -8%
Cn1c(=O)cnc2cnc(Nc3ccccc3)nc21 | -17% | . | 0% | . | -13%
Cc1ccc2c(C)cc(=S)[nH]c2c1 | -11% | . | . | . | .
CCOC(=O)CSc1nc2ccc(N)cc2s1 | 20µM* | -4% | 0% | 49 | ?
COc1ccc(Br)cc1CNC(=O)c1cc(=O)[nH]c2ccc(S(=O)(=O)N3CCCCC3)cc12 | . | 1%[46 µM] | . | . | .
O=C(Cl)c1c(Cl)cccc1Cl | ? | . | 3% | . | -7%
CCOC(=O)Cc1cnc(NC(=O)CSc2nc3ncnc(N)c3[nH]2)s1 | 9% | ? | . | . | .
O=C(OCCCCN1C(=O)c2ccccc2C1=O)c1n[nH]c2ccccc12 | 9% | -16% | -1% | ? | 32µM*
CC1(C)C(=O)OC(c2cccn2-c2ccc([N+](=O)[O-])cc2)C(C)(C)C1=O (centres undefined) | 0% | -2% | -2% | 19 | -6%
CC1CC(C)(C)NC(=S)N1CCCC(=O)Nc1ccc(F)cc1 (centres undefined) | -13% | . | . | . | .
CCOc1ccc(C(=O)CCNC(Cc2cnc[nH]2)C(=O)O)cc1 (centres undefined) | 1.6µM* | -2% | -5% | 21 | -3%
CCOc1ccccc1-c1c2cc(O)c(=O)cc-2oc2cc(O)c(O)cc12 | 20µM* | -8% | -30% | -83* | 18µM*
COc1ccc2ccc3c(c2c1)N=CC1(O3)N(C)c2ccccc2C1(C)C (centres undefined) | 13µM* | ? | -19% | 33 | ?
O=C1C2CC=C(Cl)CC2C(=O)N1CCC[n+]1ccccc1 (centres undefined) | 7% | -8%[0.0737 µM] | -1% | -21 | -1%
COCCn1c(SC(C)C(=O)Nc2ncc(Cl)cc2Cl)nc2ccccc21 (centres undefined) | -1% | ? | -1% | -103* | -3%
CCc1ccccc1NC(=O)c1cc2nc(-c3ccc(Br)cc3)cc(C(F)(F)F)n2n1 | . | 22%[46 µM] | . | . | .
CC1CN(C(=O)N2CCC(C(=O)NCc3cccs3)CC2)c2cc(Cl)ccc2O1 (centres undefined) | . | -20%[46 µM] | . | . | .
O=C(Nc1ccc(N2CCN(c3ccc(O)cc3)CC2)cc1)Oc1ccccc1 | 11µM* | -5% | -16% | 17 | -2%
COc1ccc(N2C(=O)CC(N3CCN(c4nc5ccccc5s4)CC3)C2=O)cc1 (centres undefined) | 25µM* | -5% | -4% | 9 | -8%
CC(C)C[C@@H](CC(=O)N[C@@H](CCC(=O)O)CC(=O)O)NC(=O)[C@@H]1CCCC[C@H]1NC(=O)C[C@H](CCCN)NC(=O)C[C@H](Cc1c[nH]c2ccccc12)NC(=O)[C@@H]1CNCC[C@H]1N | ? | . | -10% | . | -8%
SMILES | ALDH1A1 inh | Lamin A splicing | 12-hLO inh | PNC inhibitor | HPGD block
C/C(=N\NC(=S)NC1CCCCC1)c1ccc(O)cc1 | 14µM* | -23%[46 µM] | . | . | .
N#Cc1nc(Cc2ccccc2)oc1NCc1ccccc1 | -3% | ? | -5% | 221 | 14µM*
COc1ccc(Cn2ccn(Cc3cccc(Cl)c3)c(=O)c2=O)cc1 | . | 7%[46 µM] | . | . | .
COc1ccc(NC(=O)c2ccc(-c3ccccc3C(F)(F)F)o2)cc1 | -11% | ? | -6% | -100* | -9%
Cc1ccc(C(=O)Nc2cccc(C(=O)O)c2)cc1 | 0% | 3% | 1% | 38 | -2%
OC(c1ccccc1)C1CN(Cc2ccccc2)CCC1(O)c1ccccc1 (centres undefined) | 20µM* | -3% | -1% | 11 | -14%
COc1ccc(NC(=O)N2CCC3(CC2)CCN(C(=O)c2cccn2C)CC3)cc1 | ? | . | -1% | . | 0%
COCCCNc1ncnc2onc(-c3ccc(F)cc3)c12 | . | 11%[46 µM] | . | . | .
